High-throughput results: PubChem, The Scripps Research Institute Molecular Screening Center
KLK7 zymogen act: activators of human kallikrein-7 zymogen; purified proKLK7, EDANS-DABCYL substrate fluorescence; 100% is mature enzyme control, 0% vehicle; activation, % at 7 µM; 370,000 compounds, 0.9% hits; P49862;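 active means activation above the mean of all tested compounds plus 3 SD, computed per campaign excluding outliers beyond control limits, cut at about 13% in these data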
ADAM10 inh: inhibits human ADAM10; O14672; recombinant ADAM10, EDANS/DABCYL FRET peptide cleavage, 3 h; inhibition, % at 7 µM; 370,000 compounds, 0.62% hits; AID 720582;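 active means inhibition above a per-campaign cutoff equal to the mean of compounds falling between control-based bounds plus 3 SD, cut at about 20% in these data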
PLC-gamma1 inh: PLC-gamma1 (human) inhibition, primary screen | P19174 | purified PLC-gamma1, fluorogenic substrate, fluorescence | inhibition, % at 12.2 µM | 370,000 compounds, 0.84% hits; in the data active means inhibition above about 9.5%
Target sequence (P19174 whole entry, looked up): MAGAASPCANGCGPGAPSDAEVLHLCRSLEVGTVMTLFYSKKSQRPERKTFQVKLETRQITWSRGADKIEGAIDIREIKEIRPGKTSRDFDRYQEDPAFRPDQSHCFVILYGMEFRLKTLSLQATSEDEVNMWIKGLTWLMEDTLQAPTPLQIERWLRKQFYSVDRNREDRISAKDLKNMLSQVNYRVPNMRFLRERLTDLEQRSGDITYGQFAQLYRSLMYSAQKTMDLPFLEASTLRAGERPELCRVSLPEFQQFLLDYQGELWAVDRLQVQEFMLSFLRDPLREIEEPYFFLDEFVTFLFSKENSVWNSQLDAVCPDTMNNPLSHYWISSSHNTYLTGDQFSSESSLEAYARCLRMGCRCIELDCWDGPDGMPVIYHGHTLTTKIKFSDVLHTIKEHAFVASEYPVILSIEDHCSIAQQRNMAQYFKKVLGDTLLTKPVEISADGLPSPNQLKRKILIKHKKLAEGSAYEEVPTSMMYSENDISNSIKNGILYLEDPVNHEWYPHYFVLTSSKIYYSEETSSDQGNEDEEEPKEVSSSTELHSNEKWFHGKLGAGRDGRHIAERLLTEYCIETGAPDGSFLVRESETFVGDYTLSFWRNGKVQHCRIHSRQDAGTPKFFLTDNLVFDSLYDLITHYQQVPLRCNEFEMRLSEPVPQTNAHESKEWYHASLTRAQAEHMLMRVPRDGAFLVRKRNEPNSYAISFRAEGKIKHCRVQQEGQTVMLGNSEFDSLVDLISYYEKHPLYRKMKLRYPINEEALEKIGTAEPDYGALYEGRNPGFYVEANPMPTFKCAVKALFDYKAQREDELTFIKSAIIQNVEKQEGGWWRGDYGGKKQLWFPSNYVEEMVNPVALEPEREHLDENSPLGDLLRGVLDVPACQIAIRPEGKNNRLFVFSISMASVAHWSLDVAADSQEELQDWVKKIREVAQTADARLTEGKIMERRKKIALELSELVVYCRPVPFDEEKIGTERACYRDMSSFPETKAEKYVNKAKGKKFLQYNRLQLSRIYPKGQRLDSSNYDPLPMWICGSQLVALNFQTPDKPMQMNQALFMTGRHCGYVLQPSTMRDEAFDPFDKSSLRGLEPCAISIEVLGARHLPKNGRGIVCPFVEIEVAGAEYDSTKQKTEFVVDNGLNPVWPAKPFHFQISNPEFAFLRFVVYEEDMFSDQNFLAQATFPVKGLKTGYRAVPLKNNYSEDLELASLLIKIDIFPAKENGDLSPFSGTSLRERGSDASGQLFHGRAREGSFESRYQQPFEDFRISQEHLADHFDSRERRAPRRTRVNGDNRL
ADAM17 inh: ADAM17 inhibition, QFRET primary screen; recombinant ADAM17, EDANS/DABCYL FRET peptide cleavage; inhibition, % at 6.95 µM; 370,000 compounds, 0.83% hits; AID 720648;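 active means inhibition above the mean of compounds lying between control limits plus 3 SD, set per campaign, cut at about 8.5% in these data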
PLCb3 inh: PLC-beta3 (human) inhibition, primary screen. 370,000 compounds, 0.18% hits. AID 720704. Purified PLC-beta3, fluorogenic substrate, fluorescence. Q01970. inhibition, % at 12.2 µM
PLCgamma1 ctr: PLC-gamma1 inhibition, counter-screen for PLC-beta3 hits | shares compounds with PLC-gamma1 inh | purified PLC-gamma1, fluorogenic substrate, fluorescence | inhibition, % at 12.3 µM | 3,300 compounds, 3.1% hits | AID 743258; in the data active means inhibition above about 9.5%
PLCb3 confirm: confirmation of human PLC-beta3 inhibitors; 3,300 compounds, 1% hits; purified PLC-beta3, fluorogenic substrate fluorescence; shares compounds with PLC-gamma1 inh; inhibition, % at 12.3 µM
Hits are given with their value. Hits are enriched below; roughly 2.9% of the tested compounds scored in any of these assays. Unless noted, no stated cut-off is given here; in the data, active means inhibition above about 11%; inactive means the rest.

CCOc1ccc(NC2=C(Cl)C(=O)N(Cc3ccccc3)C2=O)cc1 was read as KLK7 zymogen act inactive, ADAM10 inh inactive, PLC-gamma1 inh 11, ADAM17 inh inactive, PLCb3 inh inactive, PLCgamma1 ctr inactive and PLCb3 confirm inactive.
`O=C(NCCCN1CCCC1=O)NC1CCCCC1` gave KLK7 zymogen act inactive, ADAM10 inh inactive, PLC-gamma1 inh inactive, ADAM17 inh inactive, PLCb3 inh 11, PLCgamma1 ctr inactive and PLCb3 confirm inactive.
For O=C(C[n+]1ccccc1)N/N=C/c1ccc(Cl)cc1 the results were KLK7 zymogen act inactive, ADAM10 inh inactive, PLC-gamma1 inh inactive, ADAM17 inh inactive and PLCb3 inh inactive.
Screening Cc1nc([N+](=O)[O-])cn1CCCCN1C(=O)c2ccccc2C1=O returned KLK7 zymogen act inactive, ADAM10 inh inactive, PLC-gamma1 inh 10.5, ADAM17 inh inactive, PLCb3 inh inactive, PLCgamma1 ctr inactive and PLCb3 confirm inactive.
For Cc1cccc(NC(=O)CN(C)S(=O)(=O)c2ccc(Br)cc2)n1 the results were KLK7 zymogen act inactive, ADAM10 inh inactive, PLC-gamma1 inh 10, ADAM17 inh inactive, PLCb3 inh inactive, PLCgamma1 ctr inactive and PLCb3 confirm inactive.
`COc1ccc(NC(=O)c2cc(C3CCCCN3C(=O)OCCF)on2)c(C)c1` (stereo not drawn) gave KLK7 zymogen act inactive, ADAM10 inh inactive, PLC-gamma1 inh inactive, ADAM17 inh inactive and PLCb3 inh inactive.
O=C(O)c1cccc(Nc2ccncc2[N+](=O)[O-])c1 was read as KLK7 zymogen act inactive, ADAM10 inh inactive, PLC-gamma1 inh 11, ADAM17 inh inactive, PLCb3 inh inactive, PLCgamma1 ctr inactive and PLCb3 confirm inactive.
CCOc1cc(Br)cc(C(c2c(C(=O)O)[nH]c3ccccc23)c2c(C(=O)O)[nH]c3ccccc23)c1O was read as KLK7 zymogen act inactive, ADAM10 inh inactive, PLC-gamma1 inh 28, ADAM17 inh inactive, PLCb3 inh inactive, PLCgamma1 ctr 48 and PLCb3 confirm inactive.
For CCOC(=O)N1CCC(Nc2nc3ccccc3n3cnnc23)CC1 the results were KLK7 zymogen act inactive, ADAM10 inh inactive, PLC-gamma1 inh inactive, ADAM17 inh inactive, PLCb3 inh 11, PLCgamma1 ctr inactive and PLCb3 confirm inactive.
O=C(Oc1ccc([N+](=O)[O-])cc1)C1CC(=O)N(c2ccc3c(c2)OCCO3)C1 (stereo not drawn) was read as KLK7 zymogen act inactive, ADAM10 inh inactive, PLC-gamma1 inh 13, ADAM17 inh inactive, PLCb3 inh inactive, PLCgamma1 ctr inactive and PLCb3 confirm inactive.
`COc1ccc(CNC(=O)C(=O)NCC(c2ccco2)N2CCOCC2)cc1` (stereo not drawn) gave KLK7 zymogen act inactive, ADAM10 inh inactive, PLC-gamma1 inh 10.0, ADAM17 inh inactive, PLCb3 inh inactive, PLCgamma1 ctr inactive and PLCb3 confirm inactive.
Screening COc1cc2c(c(OC)c1OC)C1(CCCCC1)CC2NC(=O)c1ccncc1 (stereo not drawn) returned KLK7 zymogen act inactive, ADAM10 inh inactive, PLC-gamma1 inh inactive, ADAM17 inh inactive and PLCb3 inh inactive.
For O=C(/C=C/c1ccco1)NC(=S)Nc1ccc(C(=O)O)cc1 the results were KLK7 zymogen act inactive, ADAM10 inh inactive, PLC-gamma1 inh 26, ADAM17 inh inactive, PLCb3 inh inactive, PLCgamma1 ctr 17 and PLCb3 confirm inactive.
For O=C1CCCC(O)=C1N=Nc1c(Cl)cc(Cl)cc1Cl the results were KLK7 zymogen act inactive, ADAM10 inh inactive, PLC-gamma1 inh 10, ADAM17 inh inactive, PLCb3 inh inactive, PLCgamma1 ctr inactive and PLCb3 confirm inactive.
For OC(c1cc(F)cc(Cl)c1)c1ncc(-c2ccc3ccccc3c2)[nH]1 (stereo not drawn) the results were KLK7 zymogen act inactive, ADAM10 inh inactive, PLC-gamma1 inh inactive, ADAM17 inh inactive and PLCb3 inh inactive.
For C#CCN(C[C@@H]1[C@@H](OC(=O)NC2CCCC2)[C@@H](OC(=O)NC2CCCC2)Cn2c(=O)ccc(=O)n21)S(=O)(=O)c1ccc(C)cc1 the results were KLK7 zymogen act inactive, ADAM10 inh inactive, PLC-gamma1 inh inactive, ADAM17 inh inactive and PLCb3 inh inactive.
Screening CCCCn1cc([N+](=O)[O-])nc1C returned KLK7 zymogen act inactive, ADAM10 inh inactive, PLC-gamma1 inh inactive, ADAM17 inh inactive and PLCb3 inh inactive.
O=C(c1cccnc1)N1CCCC(Nc2ccc(F)cc2)C1 (stereo not drawn) was read as KLK7 zymogen act inactive, ADAM10 inh inactive, PLC-gamma1 inh 15, ADAM17 inh inactive, PLCb3 inh inactive, PLCgamma1 ctr inactive and PLCb3 confirm inactive.
For CCc1ccc(NC(=O)c2ccc(C3SCC(=O)N3CCc3ccccc3)cc2)cc1 (stereo not drawn) the results were KLK7 zymogen act inactive, ADAM10 inh inactive, PLC-gamma1 inh inactive, ADAM17 inh inactive and PLCb3 inh inactive.
For CN(C)c1ccc(N=Nc2ccccc2C(=O)OCC(=O)N2CCCC2)cc1 the results were KLK7 zymogen act inactive, ADAM10 inh inactive, PLC-gamma1 inh inactive, ADAM17 inh inactive and PLCb3 inh inactive.
COc1cccc(NC(=O)N2CCN(c3nnnn3-c3ccccc3)CC2)c1 was read as KLK7 zymogen act inactive, ADAM10 inh inactive, PLC-gamma1 inh 10, ADAM17 inh inactive, PLCb3 inh inactive, PLCgamma1 ctr inactive and PLCb3 confirm inactive.
CN(Cc1ccccc1F)C(=O)CN1C(=O)NC2(CCc3ccccc32)C1=O (stereo not drawn) was read as KLK7 zymogen act inactive, ADAM10 inh inactive, PLC-gamma1 inh inactive, ADAM17 inh inactive and PLCb3 inh inactive.
For S=C(NCCCNC(=S)Nc1ccccc1)Nc1ccccc1 the results were KLK7 zymogen act inactive, ADAM10 inh inactive, PLC-gamma1 inh 13, ADAM17 inh inactive, PLCb3 inh inactive, PLCgamma1 ctr inactive and PLCb3 confirm inactive.
For COc1cc(/C=C/c2ccc3cccc([N+](=O)[O-])c3n2)ccc1OCC(=O)O the results were KLK7 zymogen act inactive, ADAM10 inh inactive, PLC-gamma1 inh inactive, ADAM17 inh inactive and PLCb3 inh inactive.
`CN(C(=O)CS(=O)(=O)c1cccc(Cl)c1)c1ccccc1` gave KLK7 zymogen act inactive, ADAM10 inh inactive, PLC-gamma1 inh 11, ADAM17 inh inactive, PLCb3 inh inactive, PLCgamma1 ctr inactive and PLCb3 confirm inactive.
For CN(C)c1ccc(NC(=O)Nc2ccc3c(c2)c(=O)n(C)n3Cc2ccccc2)cc1 the results were KLK7 zymogen act inactive, ADAM10 inh inactive, PLC-gamma1 inh inactive, ADAM17 inh inactive and PLCb3 inh inactive.
